The record followed here is PubChem BioAssay (NCATS).

Results filed as inconclusive are left out. A call without a number means that no potency is given here. Unmarked numbers belong to inactive results. Activity calls are given as the source filed them. Calls follow the shape of the dose curve; as a rule, active = well fitted inhibition curve with a large enough effect; inconclusive = small, poorly fitted or top-dose-only effect; inactive = no such curve, though single readings can be large or run the other way.

The target in the assay is Rap guanine nucleotide exchange factor 3 (Homo sapiens) (UniProt O95398). In words: Counterscreen qHTS for antagonist of cAMP-regulated guanine nucleotide exchange factor 3 (EPAC1) (AID 1645888).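 Also: fluorescence loss as bound BODIPY-GDP is released from Rap1B.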 To be noted: Rap1B-BODIPY-GDP nucleotide exchange, fluorescence; series mostly up to 154 µM. Put shortly: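 Rap1B–BODIPY-GDP (250 nM) with 50 uM GDP; compounds pin-transferred to 9.74 nM–152 uM final (activator) or from 7.32 nM upwards (inhibitor). Fluorescence Ex/Em 480/540 nm read at 5 and 30 min, then after adding cAMP or buffer, at room temperature.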
Chain of Rap guanine nucleotide exchange factor 3 (Homo sapiens) (O95398 whole entry, looked up): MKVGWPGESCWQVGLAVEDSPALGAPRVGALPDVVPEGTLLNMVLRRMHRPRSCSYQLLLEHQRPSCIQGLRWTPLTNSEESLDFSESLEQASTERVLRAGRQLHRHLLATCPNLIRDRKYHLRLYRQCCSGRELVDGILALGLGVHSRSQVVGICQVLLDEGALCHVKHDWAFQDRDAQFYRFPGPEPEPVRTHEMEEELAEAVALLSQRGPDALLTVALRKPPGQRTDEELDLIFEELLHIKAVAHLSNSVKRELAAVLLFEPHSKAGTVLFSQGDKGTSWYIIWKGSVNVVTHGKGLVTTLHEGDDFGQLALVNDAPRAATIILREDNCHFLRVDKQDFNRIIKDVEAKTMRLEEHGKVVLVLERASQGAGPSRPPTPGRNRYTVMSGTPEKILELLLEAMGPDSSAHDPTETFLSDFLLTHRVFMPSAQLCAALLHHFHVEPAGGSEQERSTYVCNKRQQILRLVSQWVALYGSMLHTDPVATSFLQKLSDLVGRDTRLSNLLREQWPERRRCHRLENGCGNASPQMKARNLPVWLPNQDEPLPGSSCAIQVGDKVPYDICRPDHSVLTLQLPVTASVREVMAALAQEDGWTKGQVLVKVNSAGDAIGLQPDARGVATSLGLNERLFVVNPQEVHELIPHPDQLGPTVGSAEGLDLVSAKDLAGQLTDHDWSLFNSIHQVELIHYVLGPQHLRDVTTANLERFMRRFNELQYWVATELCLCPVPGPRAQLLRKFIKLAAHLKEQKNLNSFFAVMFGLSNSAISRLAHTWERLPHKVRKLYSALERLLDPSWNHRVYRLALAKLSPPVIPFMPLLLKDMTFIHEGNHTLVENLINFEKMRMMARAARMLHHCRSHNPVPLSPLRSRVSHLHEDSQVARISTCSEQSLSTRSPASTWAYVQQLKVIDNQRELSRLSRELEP
With `CCCC[C@@H]1C=C(C(=O)O)[C@H](c2ccc(Cl)c(Cl)c2)N1S(=O)(=O)c1ccc(C)cc1`, the Potency entry is “inactive”. Same read-out and setting: for `COCCN(CCOC)Cc1cc(=O)oc2cc(C)cc(C)c12` the value was “inactive”; for `O=C(O)CCCN1C(=O)/C(=C/c2cn(-c3ccccc3)nc2-c2cccs2)SC1=S`, “inactive”. On to `c1ccc(CNc2c(-c3cccc(SC4CCCCC4)c3)nc3ccccn23)cc1`, for which the activity change, negative = inhibition was 4.85% [at 30.8 µM].

As to `COC(=O)c1ccc2nc(-c3ccc(OC)c(OC)c3)c(CC3CCCCC3)n2c1`, the Potency entry is “inactive”. For `Cc1cc(C)c2c(c1)OC(=O)CC2c1ccccc1C` (stereo not given), the Potency result is “inactive”. On the same count and under the same terms, for `O=C(O)c1cnn(-c2nc(-c3ccc(Cl)c(Cl)c3)cs2)c1C(F)(F)F` the value was “inactive”; for `CCCCn1nnnc1C(c1cc2ccccc2o1)N1CCCC1` (stereo not given), “inactive”. As for `COCCN(CCOC)Cc1cc(=O)oc2cc(OC)c(Cl)cc12`, the activity change, negative = inhibition was -10.8% [at 30.8 µM]. Same read-out and setting: for `CC1CCCN(C2(O)C(=O)Nc3c(C(F)(F)F)cccc32)C1` (stereo not given) the value was -14.6% [at 30.8 µM]; for `Cc1ccc(C2(c3noc(CN(C)CC4CCCCO4)n3)CCCC2)cc1` (stereo not given), -7.57% [at 30.8 µM]; for `COC(=O)c1ccc2nc(-c3ccc(F)cc3)c(CC3CCCCC3)n2c1`, -8.86% [at 30.8 µM]. On the same count and under the same terms, then `COc1ccc2cc(S(=O)(=O)N3CCCC3)ccc2c1`, with -17.9% [at 30.8 µM]. `Cc1ccc2cccc(Oc3nnnn3-c3ccccc3)c2n1`: the Potency entry is “inactive”.

`CC1CN(c2nc3ccccc3cc2-c2ccccc2)CC(C)O1` (stereo not given): the Potency result is “inactive”.

As to `C=C(C)Cn1c(C)cc(C)c(S(=O)(=O)c2ccccc2C)c1=O`, the activity change, negative = inhibition is -6.66% [at 30.8 µM].

For the compound `CC(C)CN(C(=O)c1ccco1)c1nc2ccccc2s1`, the Potency entry was “inactive”. In the case of `CCOC(=O)C1Oc2ccccc2C(c2ccc(F)cc2)=C1C(=O)OC` (stereo not given), the activity change, negative = inhibition is -24.6% [at 30.8 µM]. For `COC(=O)c1cccc(F)c1C(=O)c1cccc2ccccc12`, the Potency result is “inactive”.

Consider `CC(OC(=O)c1ccccc1Oc1ccccc1)C(=O)NC1CC1` (stereo not given), for which the Potency entry is “inactive”. In the case of `COc1ccc(C2CC(=O)Oc3cc(C)cc(C)c32)cc1` (stereo not given), the Potency entry is “inactive”.

As to `CCn1c(=O)c(C(=O)NNS(=O)(=O)c2ccc(C)cc2)c(O)c2ccccc21`, the Potency result is “inactive”. Regarding `Cc1ccc(C2(c3noc(CN(C)Cc4ccccn4)n3)CCCC2)cc1`, the activity change, negative = inhibition was -21.5% [at 30.8 µM]. For the compound `O=C(O)c1ccc(NC(=O)C(c2ccccc2)c2ccccc2)cc1`, the Potency result was “inactive”. Regarding `COC(=O)[C@@H]1CC[C@@](C)(c2ccc(OC)cc2)C1(C)C`, the activity change, negative = inhibition was 8.1% [at 30.8 µM].

As for `CC1CN(c2nc(-c3ccccc3)nc3ccccc23)CC(C)O1` (stereo not given), the activity change, negative = inhibition was 3.46% [at 30.8 µM]. Regarding `COc1ccc(-n2cc(-c3ccccc3)c3c(N4CCOCC4)ncnc32)cc1`, the Potency entry was “inactive”. For the compound `COc1ccc(/C=C/C(=O)c2ccc(Cl)cc2)c(OC)c1`, the Potency result is “inactive”. On the same count and under the same terms, for `COc1ccc(S(=O)(=O)Nc2ncccc2C)c2ccccc12` the value was “inactive”; for `COc1cc(N)ccc1-c1cc2ccccc2oc1=O`, “inactive”.

Turning to `COc1ccc(S(=O)(=O)N2CCCC2)c2ccccc12`, the activity change, negative = inhibition was -10.4% [at 30.8 µM]. On the same count and under the same terms, for `CCCCc1c(C)nc2ccccc2c1SCCC#N` the value was -10% [at 30.8 µM]. `COc1cc(NC(C)=O)ccc1-c1cc2ccccc2oc1=O`: the Potency result is “inactive”. The same measure, in the same setting: then `CCCCC1=C(C(=O)OCC)C(C(=O)OCC)Oc2ccccc21` (stereo not given), with “inactive”; and `CCC(=O)OC1CC(C)N(C(=O)c2ccccc2)c2ccc(C)cc21` (stereo not given), with “inactive”; and `Cc1ccc(C2N(c3ccc(Cl)cc3)C(=O)N3CCCN23)cc1` (stereo not given), with “inactive”. Still for that read-out and setting: for `COc1ccc2c(c1)CCc1c(C(=O)N3CCCc4ccccc43)noc1-2` the value was “inactive”. Still for that read-out and setting: for `CCOc1cc(C)c(S(=O)(=O)N2CCCCC2)cc1C` the value was “inactive”; for `Cc1cccc2c1NC(=O)C2(O)N1CCCC(C)C1` (stereo not given), “inactive”.

Turning to `COc1ccc(-c2ccc(CCC(=O)O)n2-c2ccc(Cl)cc2C)cc1`, the Potency result is “inactive”.
